Screens deposited in PubChem by several laboratories.
A selection: hits, their analogues and other compounds. The true share with any hit is near 1.4%.
VHR inh abs: DUSP3 (human) phosphatase inhibition; inhibition, % at 13.3 µM; P51452; AID 1654; recombinant VHR phosphatase, pNPP absorbance; 0.52% of 290,000 active; in the data active = inhibition above about 50%
Target sequence (P51452 whole entry, looked up): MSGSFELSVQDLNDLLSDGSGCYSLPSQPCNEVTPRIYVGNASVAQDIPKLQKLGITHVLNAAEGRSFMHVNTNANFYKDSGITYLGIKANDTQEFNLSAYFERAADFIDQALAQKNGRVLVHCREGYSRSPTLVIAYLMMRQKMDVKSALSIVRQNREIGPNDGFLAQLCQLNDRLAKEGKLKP
SARS 3CLpro inh: SARS-CoV 3CLpro protease inhibition; P0C6X7; recombinant SARS-CoV 3CLpro, quenched FRET peptide cleavage; inhibition, % at 6 µM; 0.14% of 290,000 active; in the data active = inhibition above about 12%
Sa RN4220 lethal: S. aureus RN4220 growth inhibition. OD600, 16 h. inhibition, % (no concentration beside the values). 0.33% of 330,000 active; in the data active = inhibition above about 85%;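 note: plate controls were untreated cells for no effect and reference antibiotic for full effect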
BJeLR lethal: kills HRASV12-expressing BJeLR cells. BJeLR (HRASV12) viability, CellTiter-Glo ATP luminescence, 48 h. inhibition, % (no concentration beside the values). 0.17% of 300,000 active. AID 1554; in the data active = inhibition above about 50%
Sa ugtP lethal: kills S. aureus RN4220 lacking UgtP. AID 1259309. 0.54% of 330,000 active. S. aureus RN4220 ugtP deletion, OD600 growth, 16 h. growth inhibition, % (no concentration beside the values); in the data active = growth inhibition above about 68%;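 note: plate controls were untreated wells for no effect and antibiotic for full effect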
PrPC surface inh: inhibitors of human cell surface prion protein PrPC. P04156. TR-FRET read-out. inhibition, % at 13.8 µM. 0.43% of 370,000 active. AID 720596; in the data active = inhibition above about 24%; note: 0% = median of the test wells and 100% = reference compound wells
Numbers without * were called inactive; · = no result shown.

SMILES	VHR inh abs	SARS 3CLpro inh	Sa RN4220 lethal	BJeLR lethal	Sa ugtP lethal	PrPC surface inh
COC(=O)C1=C(c2ccc(OCc3ccccc3)cc2)CC2CCC1N2C(=O)NCCCc1ccccc1 (centres undefined)	·	·	-5	·	4	·
COC(=O)C1=C(c2c(C)noc2C)CC2CCC1N2C(=O)NCc1ccco1 (centres undefined)	·	·	5	·	-2	·
CC1CCCCC1NC(=O)C(C#N)=Cc1ccc(F)c(F)c1 (centres undefined)	·	·	6	·	-3	·
CCCCCCn1c(=O)c(C(=O)Nc2ncccc2C)c(O)c2ccccc21	-7	-4	66	-10	89*	-9
Cc1cc(C)c2c(CC(=O)NN(C)C)coc2c1	53*	1	3	4	2	2
CCn1c(=N)n(CC(=O)OC)c2ccccc21	56*	0	1	2	3	1
CCN(CC)CCNC(=O)Cc1c(C(=O)O)n(CC)c2ccccc12	6	-2	2	5	-1	3
N#Cc1c(-c2ccccc2)nc(SCC(=O)Nc2nnc(C(F)(F)F)s2)[nH]c1=O	7	0	1	0	-3	23
CCOC(=O)c1c(NC(=O)CN2CCCCC2)sc(CN(C)C)c1-c1ccccc1	29	2	-4	-6	-5	0
COC(=O)c1cc(NC(=S)Nc2cc(Cl)cc(Cl)c2)cc(C(=O)OC)c1	6	-6	99*	-2	99*	4
c1ccc(C[n+]2csc3ccccc32)cc1	37	0	6	8	77	9
Cc1ccc(CN2CC(=O)N3C4c5ccccc5OCC4C(c4ccccc4)[C@]3(C)C2=O)cc1 (some centres undefined)	·	·	-3	·	-11	·
Cc1ccc(S(=O)(=O)N2CCC[C@H]2C(=O)NC2CCCCC2)cc1	·	·	3	·	2	-8
O=S(=O)(c1ccc(NC(=S)NCc2cccnc2)cc1)N1CCCCC1	40	-5	4	62*	4	4
O=C(NCc1ccccc1Cl)/C(=C\c1cccnc1)NC(=O)c1ccccc1	58*	6	2	-2	6	-12
O=C(NC1CCCCC1)c1sc(=S)n2c1[nH]c(=O)c1ccccc12	45	2	100*	0	100*	1
COc1cccc(-c2coc3cc4oc(=O)c(CCC(=O)O)c(C)c4cc23)c1	89	-2	2	1	-18	-5
COC(=O)C1=C(c2ccc(F)cc2OCc2ccccc2)CC2CCC1N2C(=O)NC1CCCCC1 (centres undefined)	·	·	-7	·	-14	·
CC1=C([N+](=O)[O-])C(c2ccc(Cl)cc2)NC(=O)N1 (centres undefined)	59*	-5	3	-1	16	-3
Oc1cccc2ccc(C=Cc3ccc(Br)s3)nc12	·	·	22	·	20	·
COc1ccccc1N1CCN(C2CCCN(C(=O)CCn3cncn3)C2)CC1 (centres undefined)	57*	-3	-2	4	1	-11
O=C(Nc1cccnc1)OCc1ccccc1	40	2	-4	1	-4	11
O=C1N/C(=C/c2ccc(N3CCCC3)cc2)C(=O)N1c1ccccc1	2	6	-1	9	1	0
COc1ccc(CN2CCN(Cc3ccc4cc(F)ccc4n3)CC2CCO)c(C)c1C (centres undefined)	51*	-1	-2	-21	-5	0
CC(=O)Nc1ccc2[nH]c3ccccc3c2c1	15	-4	-2	-2	-6	-1
SMILES	VHR inh abs	SARS 3CLpro inh	Sa RN4220 lethal	BJeLR lethal	Sa ugtP lethal	PrPC surface inh
CC(O)C1NC(=O)C(CCCCN)NC(=O)c2cc([N+](=O)[O-])cc(I)c2OCCC(C(N)=O)NC1=O (centres undefined)	·	·	6	·	4	·
CCOC1OC(C(=O)N2CCN(Cc3ccc4c(c3)OCO4)CC2)=CC(c2csc3ccccc23)C1CCCO (centres undefined)	·	·	4	·	8	·
COc1ccc(C=CC(=O)Oc2cccc(C=NNC(=O)COc3c(C)cccc3C)c2)cc1	·	·	-2	·	-1	·
CCOC(=O)N1CCN(S(=O)(=O)N2CCCC(C(=O)NCCc3ccc(OCC)c(OCC)c3)C2)CC1 (centres undefined)	57*	-2	0	-6	2	2
COC(=O)C1=C(c2c(C)noc2C)CC2CCC1N2C(=O)NCCCOC(C)C (centres undefined)	·	·	5	·	-14	·
O=C1NC(=S)/C(=C\c2ccc(-c3ccccc3Cl)o2)S1	-10	-2	97*	3	95*	-2
Nc1nnc(-c2ccc([N+](=O)[O-])o2)s1	·	·	98*	·	92*	-61
O=C(NC1CCCCC1)N(Cc1nc2ccccc2c(=O)[nH]1)C1CCCCC1	8	-5	0	-1	-1	4
